The whole screen tested about 59,000 compounds, of which about 35 (0.06%) were called active. Not shown: some 19% with an inconclusive outcome. Cut-off read from the data, not from the text of the source: active = max dye-equivalent concentration above about 10 nM; inconclusive = between about 1.1 nM and that limit; inactive = weaker than that. Only a selection was taken, and actives are over-represented in it overall.
Test: qHTS Assay for Spectroscopic Profiling in Texas Red Spectral Region
Settings: Compound fluorescence, Texas Red channel, 547/618 nm; hits give high values
From the text: NIH Molecular Libraries Screening Centers Network [MLSCN] NIH Chemical Genomics Center [NCGC] […] Occasionally, the artifactual effect may originate from the compound#s own spectral or other biophysical properties which generally tend to track its assay concentration. Pre-screening/profiling the library with respect to the compounds# spectral properties should help one exclude false positives early on. While the most informative fluorescent profiling data set is obtained by performing a full excitation and emission scan of each well by using a monochromator-based plate reader, such an approach is practical only on a very limited scale as scanning each well requires long time. An alternative approach, applied here, is to perform plate reader scans using selected excitation and emission wavelength pairs to generate a multidimensional relational database that correlates compound concentration and the respective relative fluorescence intensity at a given wavelength set. A standard curve of Texas Red (TR) present on each plate as six-point concentration series, was used to compute a normalized fluorescence response, termed dye-equivalent concentration, for each compound at each concentration.
NCGC Assay Protocol Summary: Buffer: 100 mM Tris buffer, pH 8.0 Dye standard plate: The wells in columns 1 through 4 of a Kalypsys polypropylene 1536-well compound plate were filled with standard solutions of fluorophore corresponding to the spectral region of interest. Solutions of TR were placed in the following wells: U1, V1: 3 mM, U2, V2: 300 uM, U3, V3: 30 uM, U4, V4: zero (DMSO), W1, X1: 3 uM, W2, X2: 900 nM, W3, X3: 300 nM, W4, X4: zero (DMSO). Assay Steps: Six uL of buffer were dispensed to 1536-well Greiner black plates. Compounds and dye standards (23 nL) were transferred via Kalypsys PinTool. The plates were incubated for 15 min at room temperature, and then read on ViewLux (Perkin-Elmer) High-throughput CCD imager using 547 nm and 618 nm excitation and emission filter set. Keywords: NIH Roadmap, MLSCN, MLI, MLSMR, qHTS, NCGC, Texas Red, Fluorescent Profiling.

| Structure (SMILES) | max dye-equivalent concentration |
| --- | --- |
| Cc1ccc(F)cc1NC(=O)c1ccc2c(c1)OCO2 | inactive |
| COc1ncc2nc(-c3ccc(Cl)cc3)c(=O)n(C)c2n1 | inactive |
| COCCn1c(=O)c(-c2ccccc2)nc2cnc(N3CCOCC3)nc21 | inactive |
| Cc1nn2c3ccccc3nc2n(C)c1=O | inactive |
| Cn1c(=S)c2[nH]c(SCCCc3ccccc3)nc2n(C)c1=O | inactive |
| O=C(NCc1ccco1)c1cnn2c(C(F)(F)F)cc(-c3ccco3)nc12 | inactive |
| COc1ccc(-c2ccnc(SCC(=O)N3CCOCC3)n2)cc1 | inactive |
| COc1ccc(-n2c(SCC(=O)NCc3cccs3)nnc2-c2ccoc2C)cc1 | inactive |
| CCCS(=O)(=O)C(=C1Nc2ccccc2N1)S(=O)(=O)CCC | inactive |
| CN(C)CCNC(=O)C(C(=O)c1ccccc1)n1ccccc1=O (stereo not given) | inactive |
| Cn1cc(-c2nc3cnc(N4CCNCC4)nc3n(CCc3ccccc3)c2=O)c2ccccc21 | inactive |
| COc1ccc(Cl)cc1NC(=O)c1oc(C)nc1C | inactive |
| COc1ccc(-c2c3c(=O)n(C)c(=O)n(C)c3cn2NC(C)=O)cc1 | inactive |
| COc1ccc(OC)c(C(=O)CSc2nnc(-c3cccs3)o2)c1 | inactive |
| CSc1ccc(-c2c(C#N)c(N)nc3c2c(C)nn3-c2ccccc2)cc1 | inactive |
| CN(c1ccc(C(=O)NCCC2=CCCCC2)cc1)S(C)(=O)=O | inactive |
| COc1ccc(-n2ncc3c(N4CCc5ccccc54)ncnc32)cc1 | inactive |
| CC1(C)S[C@@H]2[C@@H](NC(=O)[C@@H](N)c3ccccc3)C(=O)N2[C@H]1C(=O)O | inactive |
| O=C1NC(=O)[C@@](Cc2ccccc2)(c2cccnc2)N1 | inactive |
| COc1ccc(OCc2cccc(C(=O)N3CCCC3)c2)cc1 | inactive |
| O=C(CN1CCN(c2ccccn2)CC1)NCc1cccs1 | inactive |
| COc1ncc2nc(-c3ccc(Cl)cc3)c(=O)n(-c3ccccc3)c2n1 | inactive |
| Cc1cnc(NC(=O)CSc2nnc(-c3ccc(Cl)cc3Cl)n2N)s1 | inactive |
| CN(Cc1ccco1)c1ncncc1-c1ccoc1 | inactive |
| CO[C@@H]1/C=C\O[C@]2(C)Oc3c(C)c(O)c4c(O)c(c(CN(C)C)c(O)c4c3C2=O)NC(=O)/C(C)=C\C=C[C@@H](C)[C@@H](O)[C@H](C)[C@@H](O)[C@H](C)[C@H](OC(C)=O)[C@@H]1C | inactive |
| CC(C)NC(=O)N1CC[C@@]2(CCCN(C(=O)c3ccco3)C2)C1 | inactive |
| COc1ccc(-n2c(=O)c(C)nc3cnc(N4CCOCC4)nc32)cc1 | inactive |

| Structure (SMILES) | max dye-equivalent concentration |
| --- | --- |
| O=C(OCC(O)C(O)COC(=O)c1ccccc1)c1ccccc1 (stereo not given) | inactive |
| COCCn1c(=O)c(-c2ccc(OC)cc2)nc2cnc(Oc3cccc(Cl)c3)nc21 | inactive |
| O=C(O)COc1c(Cl)cc(Cl)c2cccnc12 | inactive |
| CCc1cccc(C)c1NC(=O)CSc1nnc(-c2ccco2)n1N | inactive |
| Cc1cc(C)n(-c2ccc(Cl)c(C(=O)O)n2)n1 | inactive |
| CC(C)OC(=O)C(C#N)c1nc2ccccc2nc1N1CCN(Cc2ccc3c(c2)OCO3)CC1 (stereo not given) | inactive |
| O=c1c(-c2ccc(F)cc2)nc2cnc(N3CCOCC3)nc2n1-c1ccccc1 | inactive |
| Cc1oc(-c2cccc(Cl)c2)[n+]([O-])c1C | inactive |
| O=C(O)CS(=O)c1ccc2c3c(cccc13)C(=O)c1ccccc1-2 (stereo not given) | inactive |
| Cc1cnc(CNc2cc(-c3c(C)noc3C)ncn2)cn1 | inactive |
| CC(C)(C)c1csc(NC2=NS(=O)(=O)c3ccccc32)n1 | inactive |
| COc1ccc(C(=O)N(CCN2CCOCC2)CC(=O)NC2CCCC2)cc1OC | inactive |
| COCCNc1cc(-c2c(C)noc2C)ncn1 | inactive |
| COCCn1c(=O)c(-c2cccs2)nc2cncnc21 | inactive |
| c1cncc(CNc2ccnc(-c3ccc4c(c3)OCO4)n2)c1 | inactive |
| COc1ccc(C)cc1NC(=O)CSc1nc(SC)ns1 | inactive |
| Cc1nc2cnc(N3CCNCC3)nc2n(Cc2ccc(F)cc2)c1=O | inactive |
| COc1ccc2oc(=O)c(C(=O)N3CCN(c4ccccc4F)CC3)cc2c1 | inactive |
| CN(C)c1ccc(-c2nc(NCCN3CCOCC3)c3ccccc3n2)cc1 | inactive |
| Cc1c(S(=O)(=O)O)ccc(N=Nc2c(O)c(C(=O)O)cc3ccccc23)c1Cl | inactive |
| Cn1c(=O)c(CCc2ccccc2)nc2cnc(Nc3ccccc3)nc21 | inactive |
| COCCn1c(=O)c(-c2cc(F)cc(F)c2)nc2cncnc21 | inactive |
| Cc1nn(-c2ccccc2)c(CC(C)(C)C(=O)O)c1C(=O)O | inactive |
| COc1ccc(CCn2c(-c3ccco3)nc3nc4ccccc4nc32)cc1OC | inactive |
| CCNc1nc(NCC)nc(N(C)n2cnnc2)n1 | inactive |
| CC(C)c1ccc(NC(=O)NC2CCCCC2)cc1 | inactive |
| COc1ccc(OC)c(CN2C(=O)CCC2(C)C(=O)NC2CCCCCC2)c1 (stereo not given) | inactive |

| Structure (SMILES) | max dye-equivalent concentration |
| --- | --- |
| CN(c1ccccc1)c1ccc(/C=c2\s/c(=C(/C#N)C(=O)C(C)(C)C)n(Cc3ccco3)c2=O)cc1 | 54 nM (active) |
| CCOC(=O)C1CCCCN1Cc1ccc(OC)c(OC)c1OC (stereo not given) | inactive |
| CC(NCCO)C(=O)C12CC3CC(CC(C3)C1)C2 (stereo not given) | inactive |
| COC(=O)CNC(=O)c1ccc2c(c1)S(=O)(=O)c1ccccc1C2=O | inactive |
| O=C(O)C1CCCCC1C(=O)Nc1ccc(Cl)cc1 (stereo not given) | inactive |
| CCCCCNC(=O)Cc1ccc(OC)cc1 | inactive |
| O=C(Cn1ccc(=O)[nH]c1=O)Nc1ccc(C(=O)O)c(O)c1 | inactive |
| COc1ccc2nccc(C(=O)O)c2c1 | inactive |
| COc1ccc(N2CCN(Cc3cc(=O)oc4ccc5ccccc5c34)CC2)cc1 | inactive |
| O=C(Cn1nnc(-c2ccccc2)n1)NCc1ccccc1 | inactive |
| CS(=O)(=O)Nc1cccc(-c2cncnc2Nc2ccccc2)c1 | inactive |
| COCCn1c(=O)c(-c2cc(F)cc(F)c2)nc2cnc(N3CCNCC3)nc21 | inactive |
| COc1ccccc1NC(=O)CSc1nc2sc(C)c(C)c2c(=O)n1Cc1ccco1 | inactive |
| CCN(CC(=O)NC(C)C)C(=O)CCNC(=O)c1ccc(Cl)cc1 | inactive |
| Cc1nc2cnc(N3CCN(C)CC3)nc2n(C[C@H]2CCCO2)c1=O | inactive |
| COc1cccc(Cn2c(=O)c(CCc3ccccc3)nc3cnc(N(C)C)nc32)c1 | inactive |
| Cn1c(-c2ccc(C(=O)c3ccccc3)s2)nc2ccccc21 | inactive |
| Cc1nc2cnc(N3CCN(C)CC3)nc2n(CCC#N)c1=O | inactive |
| CS(=O)(=O)NCc1ccc(C(=O)NCc2ccccc2)cc1 | inactive |
| Cn1c(=O)c2c(n(Cc3ccccc3)c1=O)NC(=O)C2CC(=O)N1CCc2ccccc2C1 (stereo not given) | inactive |
| CN(C)c1cc(N)c2ccccc2n1 (tested in a mixture with another compound) | inactive |
| COc1ccc(-c2nc3cnc(OC)nc3n(Cc3ccc(F)cc3)c2=O)cc1 | inactive |
| COc1ccc(-c2nc3cnc(Oc4ccccc4)nc3n(Cc3cccs3)c2=O)cc1 | inactive |
| Cc1cc(N2CCCCC2)nc2ccc(Cc3ccc4nc(N5CCCCC5)cc(C)c4c3)cc12 | inactive |
| CCOC(=O)c1cnc2sccn2c1=O | inactive |
| CC(C)[C@H](NC(=O)Nc1ccc(S(N)(=O)=O)cc1)C(=O)O | inactive |
| COC(=O)CN(c1nc(C)c(Cl)c(OC)n1)S(=O)(=O)c1ccc(C)cc1 | inactive |

| Structure (SMILES) | max dye-equivalent concentration |
| --- | --- |
| COCCn1c(=O)c(-c2cccc(F)c2)nc2cncnc21 | inactive |
| Nc1nonc1-c1nc2ccccc2n1CCC(=O)O | inactive |
| O=c1c(-c2ccc(F)c(F)c2)nc2cncnc2n1-c1ccccc1 | inactive |
| COC(=O)N1CCC2(CCCN(c3ccncc3)C2)CC1 | inactive |
| CSc1ncccc1C(=O)OCC(=O)N1CCOCC1 | inactive |
| CC(CCc1ccccc1)NC(=O)c1ccc(Br)o1 (stereo not given) | inactive |
| N#CCCn1c(=O)c(-c2cc(F)cc(F)c2)nc2cnc(Oc3ccccc3)nc21 | inactive |
| COCCNC(=O)C(c1ccc(C)o1)N(Cc1cccs1)C(=O)c1snc(C(N)=O)c1N (stereo not given) | inactive |
| CCOC(=O)CCc1c(C)c(C#N)c2[nH]c3ccccc3n2c1=O | inactive |
| CC(C)C1N=C2c3ccccc3N=C(SCC(=O)c3ccc(O)c(O)c3)N2C1=O (stereo not given) | inactive |
| COc1ccc2nc(NC3=NCN(CC4CCCO4)CN3)nc(C)c2c1 (stereo not given) | inactive |
| CCN(CC)C(=O)N1CCN(C(=O)c2ccc(C)cn2)CC1 | inactive |
| COc1ccc2[nH]c(=O)c(CN(CC3CCCO3)C(=O)Nc3ccccc3)cc2c1 (stereo not given) | inactive |
| Cn1cccc1C(=O)NC(=O)COC(=O)Cc1coc2ccc3ccccc3c12 | inactive |
| O=C1CC2(CCCCC2)Oc2ccc(OCC(=O)N3CCOCC3)cc21 | inactive |
| COc1ccc(C(=O)n2nc(-c3ccc(C)cc3)nc2N)cc1OC | inactive |
| Cc1nn(-c2ccccc2)c2sc(C(=O)N(Cc3ccco3)C(C)C(=O)NC(C)(C)C)cc12 (stereo not given) | inactive |
| CCNc1ncc2ncc(=O)n(CCc3ccccc3)c2n1 | inactive |
| N#Cc1cccc(-c2nc3cnc(N4CCNCC4)nc3n(C3CC3)c2=O)c1 | inactive |
| Cc1c(C)c2c(c(C)c1O)CC[C@@](C)(CN1CCN(c3cc(N4CCCC4)nc(N4CCCC4)n3)CC1)O2 | inactive |
| O=C(Nc1ccc2c(c1)OCCO2)C1CCCN(c2ncccn2)C1 (stereo not given) | inactive |
| CCCC(=O)N1c2ccc(-c3csc(N)n3)cc2CC1C (stereo not given) | inactive |
| O=C(NCc1ccccn1)c1cc2ccccc2oc1=O | inactive |
| Oc1ccc2ccccc2c1C=NCc1c(O)ccc2ccccc12 | inactive |

From PubChem BioAssay AID587 (National Center for Advancing Translational Sciences (NCATS), 2007)
